Assay results taken from PubChem BioAssay AID504550 (Sanford-Burnham Center for Chemical Genomics, 2011).
This is one part of the list. Calls of active or inactive are those of the source.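 Rule for the calls: active = mean activation at 20 µM of at least 40%; inactive = the rest.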

Target: Neurotensin receptor type 1 (Homo sapiens) (UniProt P30989)
Experiment: NTR1 agonists, single-dose retest, confirmation, imaging, U2OS cells, beta-arrestin-GFP, single concentration (AID 504550);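 note: 0% = DMSO without peptide and 100% = 100 nM NTR1 peptide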
Conditions: NTR1-U2OS beta-arrestin-GFP translocation imaging; at 20 µM; stronger effect = higher value

Sequence of Neurotensin receptor type 1 (Homo sapiens) (P30989 whole entry, looked up): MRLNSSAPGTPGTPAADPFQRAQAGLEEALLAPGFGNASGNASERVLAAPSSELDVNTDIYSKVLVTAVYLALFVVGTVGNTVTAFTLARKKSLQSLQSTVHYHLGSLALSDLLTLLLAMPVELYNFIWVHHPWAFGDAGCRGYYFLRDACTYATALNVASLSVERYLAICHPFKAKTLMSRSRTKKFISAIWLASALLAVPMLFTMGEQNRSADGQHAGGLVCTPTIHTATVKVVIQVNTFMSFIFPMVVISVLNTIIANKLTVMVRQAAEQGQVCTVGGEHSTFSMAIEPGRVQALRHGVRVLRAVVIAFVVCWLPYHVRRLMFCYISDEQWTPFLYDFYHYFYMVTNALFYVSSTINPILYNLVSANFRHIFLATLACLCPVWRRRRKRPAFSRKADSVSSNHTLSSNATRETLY

SMILES | activation
O=C1NC(=O)N(CCc2ccc(F)cc2)C(=O)/C1=C/C=C/c1ccccc1 | 43.1% (active)
Cc1cccc(N2C(=O)NC(=O)/C(=C\c3cnn(-c4ccccc4)c3)C2=O)c1 | 47.1% (active)
